Holding throughout (experiment): cell proliferation relative to vehicle (% of vehicle); higher = less growth inhibition
Details in all cases: 72 h

The test system of test [1] is U2932 TK216-resistant clone 2. A digest of the protocol: (§1)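 A library of 348 targeted inhibitors was screened against the ABC-DLBCL cell line U2932, using parental cells and two clones made resistant to an ETS-targeting agent through repeated exposure over almost a year. The cells were cultured at 37°C and 5% CO2 in medium containing 10% FBS and treated at 500 nM or 50 nM for 72 h, after which MTT was added for 4 h, stopped with 25% SDS, and absorbance was read on a Cytation 3. Proliferation is given as the percentage of proliferating cells relative to the vehicle, DMSO.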

In test [2] the test system is U2932 TK216-resistant clone 3. A digest of the protocol: as §1
The test system of another test is U2932 parental. A digest of the protocol: as §1

Molecules are shown by their SMILES. Counter-ions that a name gives are not always drawn.

Regarding `CCCCCCCCc1ccc(CCC(N)(CO)CO)cc1` [Fingolimod (FTY720) HCl], the cell proliferation in test [1] (50 nM) came out at 99.3; in test [1] (500 nM) it was 102; in test [2] (50 nM), 99.6; in test [2] (500 nM), 96.1; with U2932 parental (50 nM) it was 98.3; in the test on U2932 parental (500 nM), 94.8.
Consider `CC(=O)Nc1ccc(NC(=S)NC(=O)c2ccc(C(C)(C)C)cc2)cc1` [Tenovin-1], for which the cell proliferation in test [1] (50 nM) turned out to be 105; in test [1] (500 nM), 95.1; in test [2] (50 nM), 107; in test [2] (500 nM), 102; with U2932 parental (50 nM), 102; with U2932 parental (500 nM), 98.7.
Consider `Cc1ccc(F)c(NC(=O)Nc2ccc(-c3cccc4[nH]nc(N)c34)cc2)c1` [Linifanib (ABT-869)], for which the cell proliferation in test [1] (50 nM) was 99.8; in test [1] (500 nM), 93.1; in test [2] (50 nM), 99; in test [2] (500 nM) it was 95.7; in the test on U2932 parental (50 nM) it was 90.6; with U2932 parental (500 nM), 107.
As for `Cn1cc(C2=C(c3ccc(Cl)cc3Cl)C(=O)NC2=O)c2ccccc21`, the cell proliferation was found to be 105 in test [1] (50 nM); 96.2 in test [1] (500 nM); 105 in test [2] (50 nM); 108 in test [2] (500 nM); 97.8 in the test with U2932 parental (50 nM); 100 in the test with U2932 parental (500 nM).
With `Cc1cc(CS(=O)(=O)c2ccccc2)cc(OCc2ccc(CN3CCC[C@@H]3CO)cc2)c1`, the cell proliferation in test [1] (50 nM) came to 105; in test [1] (500 nM), 90.6; in test [2] (50 nM), 106; in test [2] (500 nM), 97.9; with U2932 parental (50 nM) it was 97.2; in the test with U2932 parental (500 nM), 107.
Take `O=C(Nc1cc(C(F)(F)F)cc(C(F)(F)F)c1)c1cc(Cl)ccc1O`: the cell proliferation in test [1] (50 nM) is 103; in test [1] (500 nM), 104; in test [2] (50 nM), 109; in test [2] (500 nM) it was 102; in the test on U2932 parental (50 nM), 102; in the test with U2932 parental (500 nM) it was 101.
For the molecule `CO[C@H]1C[C@@H]2CC[C@@H](C)[C@@](O)(O2)C(=O)C(=O)N2CCCC[C@H]2C(=O)O[C@H]([C@H](C)C[C@@H]2CC[C@@H](OCCO)[C@H](OC)C2)CC(=O)[C@H](C)/C=C(\C)[C@@H](O)[C@@H](OC)C(=O)[C@H](C)C[C@H](C)/C=C/C=C/C=C/1C` [Everolimus (RAD001)], the cell proliferation in test [1] (50 nM) came to 65.8; in test [1] (500 nM), 65.5; in test [2] (50 nM), 64.2; in test [2] (500 nM) it was 66.5; with U2932 parental (50 nM), 55.5; in the test on U2932 parental (500 nM), 59.1.
As to `CC(=O)Nc1cccc(-n2c(=O)n(C3CC3)c(=O)c3c(Nc4ccc(I)cc4F)n(C)c(=O)c(C)c32)c1`, the cell proliferation in test [1] (50 nM) amounted to 103; in test [1] (500 nM) it was 105; in test [2] (50 nM), 98.2; in test [2] (500 nM), 93.7; in the test with U2932 parental (50 nM) it was 92.9; with U2932 parental (500 nM), 94.4.
Take `Oc1c2ccccc2c2c3c(cccc13)N=N2`: the cell proliferation in test [1] (50 nM) turned out to be 101; in test [1] (500 nM), 113; in test [2] (50 nM) it was 105; in test [2] (500 nM), 104; in the test with U2932 parental (50 nM) it was 103; in the test on U2932 parental (500 nM), 101.
With `N#CC[C@H](C1CCCC1)n1cc(-c2ncnc3[nH]ccc23)cn1`, the cell proliferation in test [1] (50 nM) was 100; in test [1] (500 nM), 95.4; in test [2] (50 nM) it was 103; in test [2] (500 nM) it was 108; with U2932 parental (50 nM) it was 96.7; in the test on U2932 parental (500 nM), 96.5.
`Nc1nc(Nc2ccc(S(N)(=O)=O)cc2)nn1C(=O)c1c(F)cccc1F`: the cell proliferation in test [1] (50 nM) was found to be 103; in test [1] (500 nM), 85.3; in test [2] (50 nM), 102; in test [2] (500 nM), 78.1; in the test on U2932 parental (50 nM) it was 98.8; with U2932 parental (500 nM) it was 87.7.
On to `COc1ccc(-c2ccc3ncc4c(c3c2)n(-c2ccc(N3CCNCC3)c(C(F)(F)F)c2)c(=O)n4C)cn1`, for which the cell proliferation in test [1] (50 nM) is 15.8; in test [1] (500 nM), -0.777; in test [2] (50 nM), 30.9; in test [2] (500 nM), 0.399; in the test on U2932 parental (50 nM), 19.7; with U2932 parental (500 nM), 1.95.
For the molecule `CC(C)(C)c1nc(-c2cccc(NS(=O)(=O)c3c(F)cccc3F)c2F)c(-c2ccnc(N)n2)s1`, the cell proliferation in test [1] (50 nM) was 111; in test [1] (500 nM), 101; in test [2] (50 nM) it was 106; in test [2] (500 nM) it was 110; with U2932 parental (50 nM), 101; in the test with U2932 parental (500 nM), 93.
Take `O=C(CCCCCCC(=O)Nc1ccccc1)NO` [Vorinostat (SAHA, MK0683)]: the cell proliferation in test [1] (50 nM) stood at 108; in test [1] (500 nM), 91.3; in test [2] (50 nM) it was 107; in test [2] (500 nM) it was 88.9; in the test with U2932 parental (50 nM), 98.2; in the test on U2932 parental (500 nM) it was 81.6.
Consider `Cc1cc([C@@H](C)Nc2ccccc2C(=O)O)c2nc(N3CCOCC3)cc(=O)n2c1`, for which the cell proliferation came to 107 in test [1] (50 nM); 95 in test [1] (500 nM); 103 in test [2] (50 nM); 95.3 in test [2] (500 nM); 99.9 with U2932 parental (50 nM); 101 in the test on U2932 parental (500 nM).
For the molecule `COc1ccc(C(=O)C2CCN(CC(=O)N(Cc3nc4c(c(=O)[nH]3)COCC4)CC3CC3)CC2)cc1`, the cell proliferation stood at 99.7 in test [1] (50 nM); 95.3 in test [1] (500 nM); 92.2 in test [2] (50 nM); 93.6 in test [2] (500 nM); 97.7 in the test on U2932 parental (50 nM); 97.5 in the test on U2932 parental (500 nM).
Take `COc1cc2c(cc1O)CC[C@@H]1[C@@H]2CC[C@]2(C)[C@@H](O)CC[C@@H]12` [2-Methoxyestradiol (2-MeOE2)]: the cell proliferation in test [1] (50 nM) worked out at 105; in test [1] (500 nM), 102; in test [2] (50 nM) it was 103; in test [2] (500 nM) it was 83.4; in the test with U2932 parental (50 nM), 99.8; in the test on U2932 parental (500 nM), 54.
Consider `O=C1NC(=O)C(c2ccccc2[N+](=O)[O-])=C1Nc1ccc(O)c(Cl)c1`, for which the cell proliferation turned out to be 111 in test [1] (50 nM); 113 in test [1] (500 nM); 110 in test [2] (50 nM); 105 in test [2] (500 nM); 108 with U2932 parental (50 nM); 101 with U2932 parental (500 nM).

Values taken from the supplement of paper PMC13172266.
